# Measurements reported in PubChem BioAssay (Tox21).
# Values without a mark were called inactive. Activity calls are given as the source filed them. The call rests on the fitted dose curve; in most records, active means well fitted curve in the direction sought with a large enough effect in the repeat runs; inconclusive means weak or mixed curves; inactive means flat fitted curve, though single readings scatter.
# Test: qHTS assay to test for compound auto fluorescence at 460 nm (blue) in HEK293 cells (AID 720678)
# Conditions: blue autofluorescence 405/460 nm; series mostly up to 91.3 µM; fluorescence, % of triamterene: at the top concentration
# From the text: National Center for Advancing Translational Sciences [NCATS]
# NIH Chemical Genomics Center [NCGC]
# U.S. Environmental Protection Agency [EPA]
# National Institutes of Environmental Health Sciences [NIEHS]
# National Toxicology Program [NTP]
# U.S. Food and Drug Administration [FDA]
# Compound auto fluorescence often interferes with screening of the compound library against various biological targets and signaling pathways. Some of these compounds may have fluorophoric properties. Such properties may interfere with the assay outputs resulting in false positives and/or negatives. To decrease such complications and ensure the compound activities are relevant in terms of biological response, the Tox21 10K compound library was screened for auto fluorescence.
# From the fluorophores used as reporter signals in our screening assays, the auto fluorescence equivalencies of compounds against three fluorophores have been evaluated: Triamterene, Fluorescein and Rose Bengal sodium for blue, green and red fluorescence, respectively. The fluorescence intensities were measured using Excitation/Emission wavelengths at 405/460nm, 485/535nm and 540/590nm for blue, green and red labels, respectively. This assay includes the blue fluorescence data.
# Tox21 Assay Protocol Summary:
# 2,000 HEK293 cells in 5 uL of culture medium containing 10% dialyzed FBS per well were dispensed into black wall/clear bottom 1536-well plates using a Multidrop Combi Dispenser (Thermo Scientific). The assay plates were incubated for 4-5 hr at 37C to allow cell attachment to the well bottom, followed by the transfer of 23 nL compound or DMSO vehicle by a pintool work station (Kalypsys, San Diego, CA). After the assay plates were incubated overnight at 37C and 5% CO2, fluorescence intensities in the assay plates were measured by an Envision (PerkinElmer, Shelton, CT) plate reader using three labels for measuring blue, green and red fluorescence at […] 460, 535 and 590nm respectively.
# On the % scale 0 is the no-effect control and ±100 the full control effect.
SMILES,"fluorescence, % of triamterene",outcome
C[C@H]1C[C@H]2[C@@H]3CCC4=CC(=O)C=C[C@]4(C)[C@H]3C(=O)C[C@]2(C)[C@@]1(O)C(=O)CO,-0.109% [at 46 µM],
NS(=O)(=O)Cc1noc2ccccc12,-0.0167% [at 46 µM],
C=CCCC(=O)O,-0.0604%,
CNCCO,-0.0623%,
Cc1ccc(C(=O)c2ccccc2)cc1,0.16%,
N[C@@H](CCC(=O)O)C(=O)O,,inactive
CCN[C@H]1C[C@H](C)S(=O)(=O)c2sc(S(N)(=O)=O)cc21,-0.0063% [at 46 µM],
Cc1ccc(-c2ncc(Cl)cc2-c2ccc(S(C)(=O)=O)cc2)cn1,0.118% [at 46 µM],
CC(C)(N)C#N,-0.0353% [at 95.7 µM],
C[N+]1(C)CCCC(OC(=O)C(O)(c2ccccc2)c2ccccc2)C1 (stereo not given),0.0818% [at 18.6 µM],
CC1=CCC(O)(C(C)C)CC1 (stereo not given),0.0141%,
CC(C)C1CCC(O)CC1 (stereo not given),0.0291%,
CC(COc1ccccc1)NN (stereo not given),0.0123% [at 46 µM],
CC(N)C12CC3CC(CC(C3)C1)C2 (stereo not given),-0.0428% [at 46 µM],
CC(C)(CCC(=O)O)C(=O)O,-0.189% [at 95.7 µM],
CC(C)(C)C(=O)c1ccccc1,0.0068%,
Cc1ncc(COP(=O)(O)O)c(C=O)c1O,0.286% [at 46 µM],
C=C(C)C(=O)OCC1CCCO1 (stereo not given),-0.111%,
O=CN(CCO)CCO,-0.0253%,
Cc1cc(C)c(N=Nc2c(O)c(S(=O)(=O)O)cc3cc(S(=O)(=O)O)ccc23)cc1C,-0.0938% [at 9.17 µM],

SMILES,"fluorescence, % of triamterene",outcome
CN(C)[C@@H]1C(=O)C(C(=O)NCN2CCCC2)=C(O)[C@@]2(O)C(=O)C3=C(O)c4c(O)cccc4[C@@](C)(O)C3C[C@@H]12 (stereo not given in full),,inactive
Cc1nc2ccc(CN(C)c3ccc(C(=O)N[C@@H](CCC(=O)O)C(=O)O)s3)cc2c(=O)[nH]1,,inactive
CC(=O)Oc1cccc(C)c1,-0.0287% [at 46 µM],
Clc1cc(Cl)cc(Cl)c1,-0.258%,
CCOC(=O)OC(C)OC1=C(C(=O)Nc2ccccn2)N(C)S(=O)(=O)c2ccccc21 (stereo not given),-0.0827% [at 46 µM],
CN1CCN(c2cc3c(nn2)Oc2ccccc2N3C)CC1,0.995% [at 46 µM],
CC(=O)OCC(=O)[C@@]1(O)[C@H](C)C[C@H]2[C@@H]3CCC4=CC(=O)C=C[C@]4(C)[C@@]3(F)[C@@H](O)C[C@@]21C,,inactive
Nc1ccncc1N,-0.168% [at 46 µM],
C[C@@H]1CCC[C@H](C)N1,0.0181% [at 18.6 µM],
COc1cccc(OC)c1C(=O)N[C@@H]1C(=O)N2[C@@H]1SC(C)(C)[C@@H]2C(=O)O,0.0349% [at 46 µM],
CCNS(=O)(=O)c1ccc(C)cc1,0.112% [at 95.7 µM],
COc1cc(C)nc(-n2nc(C)cc2OC)n1,0.0208% [at 18.6 µM],
CN1C(C)(C)CC(O)CC1(C)C,0.0595%,
CC(C)CCCO,0.0226%,
C=CN1CCCCCC1=O,0.13%,
CCCOC(=O)CC,0.0168%,
CCCCc1ccc2c(n1)[C@@H](c1ccc(OC)cc1C[C@H](C)C(=O)O)[C@H](C(=O)O)[C@H]2c1ccc2c(c1)OCO2,-0.145%,
CC(C)CC(C)(N)C#N (stereo not given),-0.0397% [at 95.7 µM],
CCCCOCCOC(=O)COc1cc(Cl)c(Cl)cc1Cl,-0.0588%,
Nc1ccccn1,-0.0593%,
